Records with an inconclusive call do not appear. Entries that show only a call come without a potency. Active and inactive are the calls of the source. Calls come from the whole dose curve; as a rule, active = well fitted inhibition curve with a large enough effect; inconclusive = small, poorly fitted or top-dose-only effect; inactive = flat fitted curve, though single readings scatter.
biological target: Calcium and integrin-binding protein 1 (Homo sapiens) (UniProt Q99828); assay: Primary qHTS for Identification of Calcium Integrin Binding Protein 1 (CIB1) Competitor (AID 1508620); details: CIB1-GST / FITC-alphaIIb peptide fluorescence polarization; series mostly up to 114 µM;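 note: GST tagged CIB1 binding a fluorescein labelled alphaIIb integrin peptide tracer; top concentration of the series differs between compounds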
In short: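 Fluorescence polarization competition: CIB1-GST (1 uM final) preincubated with compound 15 min at room temperature, then FITC-labeled alphaIIb peptide (100 nM final) added for another 15 min. Polarization read at Ex 480/Em 540.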

Calcium and integrin-binding protein 1 (Homo sapiens), sequence (Q99828 whole entry, looked up): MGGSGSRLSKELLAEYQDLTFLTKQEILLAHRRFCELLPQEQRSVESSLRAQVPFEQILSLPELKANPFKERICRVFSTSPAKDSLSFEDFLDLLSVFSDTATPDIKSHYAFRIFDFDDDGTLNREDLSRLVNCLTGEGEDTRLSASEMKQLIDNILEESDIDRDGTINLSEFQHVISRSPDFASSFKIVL

SMILES | Potency
COc1ccc(-c2csc(N3CCC(C(N)=O)CC3)n2)cc1OC | inactive
COc1ccc(C2c3c(ncn(CCc4ccccc4)c3=N)Oc3ccc4ccccc4c32)cc1OC (stereo not given) | inactive
O=[N+]([O-])c1ccccc1NCc1ccc(O)c2ncccc12 | inactive
O=C(O)c1ccc2c(c1)C(=O)N([C@@H](C(=O)O)C(c1ccccc1)c1ccccc1)C2=O | inactive
Cc1ccc(S(=O)(=O)N2CCN(S(=O)(=O)c3ccc4c(c3)OCCO4)CC2)cc1 | inactive
c1nc(NCC2CCCCC2)c2cc(-c3ccc4c(c3)OCO4)ccc2n1 | inactive
Cc1ccc(NS(=O)(=O)c2cc3c(cc2-c2ccccc2)NC(=O)CO3)cc1C | inactive
COc1ccc(Nc2nc(-c3ccncc3)nc3ccccc23)cc1F | inactive
S=C(Nc1cc(Cl)ccn1)N1CCN(c2cccc(Cl)c2Cl)CC1 | inactive
Cc1ccnc(NC(=S)N2CCCN(c3cccc(C(F)(F)F)c3)CC2)c1 | inactive
FC(F)(F)c1ccccc1-c1nc2c(c(NCc3ccc(-c4cccnc4)cc3)n1)CCC2 | inactive
NC(=O)C1CCN(c2nc(-c3ccc(N4CCCCC4)nc3)cs2)CC1 | inactive
Cc1cc(C)nc(NC(=S)N2CCN(c3cncnc3)CC2)c1 | inactive
O=C(N[C@H]1CCCc2c1cnn2-c1ccc(F)cc1F)c1ccccn1 | inactive
COc1ccc(-c2nc3ccccc3c(=O)n2Cc2ccc(CNC(=O)CO)cc2)cc1COc1ccc(NC(C)=O)cc1 | inactive
Fc1cc(-c2nc(Nc3ccc(F)c(F)c3)c3ccccc3n2)ccn1 | inactive
CC(=O)c1ccc(N2CCN(S(=O)(=O)c3cc4c(cc3Cl)NC(=O)C4)CC2)cc1 | inactive
O=[N+]([O-])c1cccc(CSc2nc3ncc(Br)cc3[nH]2)c1 | inactive
Cc1cc(C)nc(NC(=S)N2CCN(c3ccc(C(=O)O)cc3)CC2)c1 | inactive
COc1cccc(C2c3c(ncn(-c4cccc(C#N)c4)c3=N)Oc3ccc4ccccc4c32)c1 (stereo not given) | inactive

SMILES | Potency
Cc1ccc(C)n1-c1cccc(-c2nn[nH]n2)c1 | inactive
Cc1ccsc1CNc1ncnc2ccc(-c3c(C)noc3C)cc12 | inactive
Nc1c(-c2ccncc2)cc[nH]c1=O | inactive
Oc1cc(Nc2ccccc2)cc2cccnc12 | inactive
Cc1cnc(-c2ccccc2C2COC2)nc1NCc1ccc(-n2ccnn2)cc1 | inactive
Cc1cccc(S(=O)(=O)N2CCN(S(=O)(=O)c3ccc4c(c3)OCCO4)CC2)c1 | inactive
COc1ccc2c(c1)Oc1nc(-c3ccc(C)cc3)nc(SCC(=O)Nc3cccc(C(=O)O)c3)c1C2 | inactive
CS(=O)(=O)c1ccc(C(=O)OCC(=O)N2CCOCC2)cc1[N+](=O)[O-] | inactive
O=S(=O)(NCCCCCCNS(=O)(=O)c1c(F)cccc1F)c1ccc2c(c1)OCCO2 | inactive
CC(C)c1ccccc1-c1ncc(F)c(NC2(c3ccc(-c4cccnc4)cc3)CC2)n1 | inactive
Fc1ccccc1-c1nc(NCc2ccc(-c3cccnc3)cc2)c2ccccc2n1 | inactive
Cc1cc(C)n2ncc(C(=O)Nc3ccccc3Sc3ccccc3)c2n1 | inactive
O=C1CN(S(=O)(=O)c2ccc3c(c2)OCCO3)CCN1S(=O)(=O)c1c(F)cccc1F | inactive
Cc1cc(-c2nnc3n2CCCCC3)c(C)n1-c1ccc(Cl)c(Cl)c1 | inactive
COc1ccc(C(=O)N(Cc2ccccc2)Cc2ccc(OC)c(COc3ccc(NC(C)=O)cc3)c2)c(O)c1 | inactive
N#Cc1nc(Nc2cc(F)cc(F)c2)nc(NC2CCCC2)n1 | inactive
O=C(Nc1ccc2c(c1)OCO2)Nc1nnc(-c2ccncc2)s1 | inactive
CCCCN1C(=O)c2ccccc2NC1c1ccc(OC)c(COc2ccc(NC(C)=O)cc2)c1 (stereo not given) | inactive
COc1cc(-c2nc(Nc3ccc(F)c(F)c3)c3ccccc3n2)cc(OC)n1 | inactive
COc1ccc(OC)c(C2=Nn3c(nnc3-c3ccccc3O)SC2)c1 | inactive
